Data taken from ChEMBL document CHEMBL1157539, “Thousands of chemical starting points for antimalarial lead identification” (Nature, 2010).

These compounds were tested on Plasmodium falciparum (assay: GSK_TCMDC: Inhibition of Plasmodium falciparum 3D7 in whole red blood cells, using parasite LDH activity as an index of growth. Test compounds present at 2uM).
Assay type: functional
With `CCN(CC)CCOC(=O)c1ccc(NC(=O)c2cc(-c3ccc(C)cc3)nc3ccccc23)cc1.Cl` the Inhibition was 97%. Compound `Cc1cc2ncn(-c3ccnc(N4CCN(CCCN5CCCC5)CC4)n3)c2cc1C.O=C(O)C(F)(F)F` has an Inhibition of 100%. `O=C(Nc1ccc(F)cc1)c1ccc(C(=O)NC2CCN(CC3CCCCC3)CC2)cc1.O=C(O)C(F)(F)F` gave an Inhibition of 99%. `O=C(/C=C/c1ccc(Cl)c(Cl)c1)NCCCCCN1CCC(NC(=O)Nc2ccc(F)cc2F)CC1` was tested, and the Inhibition was 100%. Compound `Cc1cc(N[C@@H](CC(C)C)C(=O)NCCOc2ccccc2)nc(NCC2CCCCC2)n1.O=C(O)C(F)(F)F` has an Inhibition of 97%. Work on `CCN(CCCN1CCCCC1)c1cc(C)nc(Nc2ccc(C)cc2)n1.O=C(O)C(F)(F)F` yielded an Inhibition of 100%. For `CN1CCN(CCCN(Cc2ccc(-c3ccc(CNCc4ccc5c(c4)OCO5)cc3)cc2)C(=O)CCC2CCCC2)CC1.O=C(O)C(F)(F)F`, the Inhibition was 99%. `CCCC(C)Nc1nc(C)cc(N[C@@H](CC(C)C)C(=O)Nc2ccc(OC)cc2)n1.O=C(O)C(F)(F)F` (some centres not stated) was tested, and the Inhibition was 98%. `COc1ccc2nccc([C@@H](O)CN3CCC(NCc4cc5ccccc5cn4)CC3)c2n1.O=C(O)C(=O)O` gave an Inhibition of 93%. For `Cc1cccc2nc(-c3ccc(-c4cccc(NC(=O)CCc5c[nH]cn5)c4)s3)[nH]c12`, the Inhibition was 94%. `Cc1cccc2nc(-c3cccc(-c4ccc(NC(=O)Nc5ccsc5)cc4)c3)[nH]c12` gave an Inhibition of 100%. With `O=C(Cc1ccc(-n2cnnn2)cc1)N(Cc1cncn1Cc1cccc(C(F)(F)F)c1)CC1CC1` the Inhibition was 86%. `Br.Cc1cc(C)c(C)c(OCCCON2C(=N)N=C(N)NC2(C)C)c1C` showed an Inhibition of 94%. `COC(=O)COc1cc(C(=O)NCCCCN2CCC(c3ccc4c(c3OC)CCCC4)CC2)ccc1-c1ccc(Cl)cc1` gave an Inhibition of 97%. For `Cc1cccc2nc(-c3cccc(-c4cccc(NC(=O)CCc5c[nH]cn5)c4)c3)[nH]c12`, the Inhibition was 100%. Compound `CCNc1cc(CC)nc(Nc2ccc(C)cc2)n1` has an Inhibition of 100%. `CC(C#N)Cc1ccc(-c2cnc(N)c3cc(-c4ccnc(N)n4)ccc23)cc1` (configuration not stated) showed an Inhibition of 96%. Compound `FC(F)(F)CNc1nc(Nc2ccc3ncccc3c2)nc2[nH]ccc12.O=C(O)C(F)(F)F` has an Inhibition of 87%. `Cc1cc(C2CCN(CCCCNC(=O)c3ccc(NC(=O)c4ccc(Cl)cc4)cc3)CC2)c(C)cc1OCc1ccccn1.Cl` gave an Inhibition of 96%. With `COc1ccc(Nc2ncc(OC)c(Nc3ccccc3C(N)=O)n2)cc1N1CCN(C)CC1.O=CO` the Inhibition was 100%. In the case of `CS(=O)(=O)c1ccc(-c2cncc(Cl)n2)cc1`, the Inhibition is reported as 100%. `O=C(Nc1cccc(-c2ccc(CN3CCCC3)cc2)c1)c1ccc(Cl)cc1.O=C(O)C(F)(F)F` showed an Inhibition of 100%. `COc1ccc(Oc2ccc(Nc3ccnc4ccc(C(F)(F)F)cc34)cc2)cc1OC.Cl` was tested, and the Inhibition was 90%. With `Oc1cccc(Nc2nc(NCc3ccco3)c3ccccc3n2)c1` the Inhibition was 100%. In the case of `CCN(CCNS(C)(=O)=O)c1ccc(N)c(C)c1.O.O=S(=O)(O)O`, the Inhibition is reported as 91%. With `Cc1cccc(CC(=N)NCCCCCCNC(=N)Cc2cccc(C)c2)c1.Cl` the Inhibition was 97%. For `CCn1nc(C(=O)NC2CCOc3ccccc32)c2ccccc2c1=O` (configuration not stated), the Inhibition was 86%. `Br.CCN(CC)CCn1c(=N)n(CC(=O)c2ccc(-c3ccccc3)cc2)c2ccccc21` showed an Inhibition of 83%. `CC(C)Oc1cc2c(cc1NS(=O)(=O)c1ccc(-c3ccc(Cl)cc3)cc1)CCN(C)CC2.Cl` showed an Inhibition of 99%. For `O=C(NCCCCN1CCC(c2ccc3c(c2OCC2COCO2)CCCC3)CC1)c1ccc(-c2ccc(C(F)(F)F)cc2)cc1` (configuration not stated), the Inhibition was 99%. Work on `CN1CCN(c2ccnc3ccc(NC(=O)Nc4cccc(C#N)c4)cc23)CC1` yielded an Inhibition of 99%. In the case of `CC(C)(CNCc1ccc(F)c(F)c1)c1nc(-c2ccc(Cl)c(O)c2)c(-c2ccncc2)[nH]1.Cl`, the Inhibition is reported as 100%. `CCCC1(NC[C@@H](O)[C@H](Cc2ccccc2)NC(=O)c2cc(NCC)cc(N3CCCCS3(=O)=O)c2)CC1.Cl` showed an Inhibition of 98%. In the case of `Fc1ccc(Nc2ccnc3cc(-c4ccc(CNCCN5CCOCC5)o4)ccc23)c(Cl)c1`, the Inhibition is reported as 100%. Compound `CN(CCN(C)C(=O)NCc1ccccc1)C(=O)NCc1ccccc1` has an Inhibition of 100%. For `CCCCN(C)CC#Cc1ccc(-c2ccc3[nH]c(C)c(Br)c(=O)c3c2)cn1`, the Inhibition was 98%. Compound `Cc1ccc(NC(=O)c2ccc3ncccc3c2)cc1OC1CCN(CCC(C)C)C1.O=C(O)C(F)(F)F` (configuration not stated) has an Inhibition of 98%.
